NTR1 ag = agonists of human NTR1, primary screen, imaging, U2OS cells, beta-arrestin-GFP, high content. NTR1-U2OS beta-arrestin-GFP spot imaging, agonist mode. activation, % at 20 µM. 330,000 tested, 0.17% active. AID 493036, 2011;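 active = activation at or above 40% of the spot to cytoplasm intensity ratio, with at least 20 cells analyzed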;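 note: 0% = DMSO without peptide and 100% = 100 nM NTR1 peptide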
CHO-K1 Ca antag = counter-screen for M1 antagonists: effect in parental CHO-K1 cells. ATP-induced calcium, Fluo-8 fluorescence. inhibition, % at 3 µM. 360,000 tested, 0.6% active;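 active = inhibition above a per-plate cutoff, the plate's mean sample inhibition plus 3 SD, cut at about 24% in these data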;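 note: 0% = DMSO plus EC80 ATP and 100% = DMSO alone without ATP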
M1 PAM parental = nonselective calcium activators in parental CHO-K1 cells, primary screen, counter-screen for M1 PAM project, cell-based, Fluo-8 calcium fluorescence, full deck, 1536-well; 360,000 tested, 0.02% active; AID 602247, 2012; ATP EC20; 0% at ATP EC20, 100% at ATP max; activation, % at 3 µM;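 active = activation above the run cutoff, the mean activation of all test compounds plus 3 SD, cut at about 40% in these data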;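 note: peak over basal fluorescence ratio in a 140 s read after ATP addition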
TMEM16A inh = TMEM16A chloride channel inhibitors, primary screen, cell-based, HTS; Anoctamin-1 (Mus musculus), Q8BHY3; HEK293 TMEM16A/YFP iodide influx fluorescence, ionomycin; normalized B-score (activity score, 25-100; higher = stronger inhibition) at 10 µM; 310,000 tested, 1.2% active; AID 588511, 2011;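 active = ratio plate-corrected score three or more library SD toward inhibition, starting fluorescence score within five deviations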;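 note: score derived from kinetic fluorescence span divided by baseline fluorescence per well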
CHO-K1 Ca ag = counter-screen for M1 agonists: effect in parental CHO-K1 cells; Fluo-8 calcium fluorescence; scaled to maximal ATP response, vehicle zero; activation, % at 3 µM; 360,000 tested, 0.48% active; in the data active = activation above about 15%;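 note: untransfected CHO-K1 host cells lacking M1 receptor as counterscreen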
TMEM16A act = TMEM16A chloride channel activators or potentiators, primary screen, cell-based, HTS; Anoctamin-1 (Mus musculus), Q8BHY3; HEK293 TMEM16A/YFP-H148Q/I152L, iodide quench fluorescence; active compounds read low; B-score at 10 µM; 340,000 tested, 0.3% active; AID 623877, 2012;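 active = fluorescence-ratio B-score plate-corrected deviation score at least 3 library SD below zero, with starting fluorescence score within 5 deviations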;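 note: channel opened by trigger with iodide after compound preincubation; score built on the fluorescence ratio of max minus min over baseline; more negative score means more quench and so TMEM16A activation or potentiation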
The depositor's hits bear a star; i = inactive; / = no result given. An excerpt weighted towards active compounds, which were near 2.2% of everything screened.

SMILES	NTR1 ag	CHO-K1 Ca antag	M1 PAM parental	TMEM16A inh	CHO-K1 Ca ag	TMEM16A act
COC(=O)c1ccc2nc(-c3ccccc3)c(Cc3ccccc3OC)n2c1	/	-3.1	4.8	/	0.8	/
O=C(OCc1cc(=O)n2ccsc2n1)C1(c2ccccc2)CC1	/	15.3	-13.5	/	0.7	/
CCOC(=O)C1CCN(C(=O)c2ccc3c(c2)NC(=O)/C(=C\c2ccc(C)cc2)S3)CC1	18.6	-9.8	19.4	i	1.1	i
CCC1(c2ccccc2)NC(=O)N(CC(=O)Nc2ccccc2N2CCCCC2)C1=O (stereo unspecified)	10.8	12.4	7.7	i	38.1*	i
O=C(NC1c2ccccc2Oc2ccccc21)c1ccc([N+](=O)[O-])cc1	/	-2.3	6.7	/	-0.6	i
CC(C)c1ccc(NC(=O)C2(C)Cc3c(-c4ccc5c(c4)OCO5)ccnc3O2)cc1 (stereo unspecified)	/	-13.0	-2.0	/	0.5	/
O=C(Nc1ccncc1)Nc1cccc(Cl)c1	1.6	3.0	1.6	i	14.1	i
C#CCOCCOCCOCCNc1nc(N2CCN(C(=O)[C@H](CCCCN)n3cc([C@@H](N)C(C)CC)nn3)CC2)nc(N2CCN(C(=O)[C@H](Cc3cc4ccccc4[nH]3)n3cc([C@@H](N)CC(C)C)nn3)CC2)n1 (stereo partly specified)	4.0	12.7	-19.2	i	-0.3	-18.4*
CCc1ccccc1Nc1ncnc2ccccc12	-1.1	-13.9	0.7	i	5.8	i
CCCCCCCCCCOC(=O)Cn1c(COc2ccccc2C)[n+](C)c2ccccc21	22.2	-0.9	4.3	100*	0.3	-4.67*
CN1C(=O)/C(=C\c2cc(N=Nc3ccccc3)ccc2O)SC1=S	11.6	3.8	-0.8	100*	0.1	i
Cc1ccc(/C=C2\C(=O)ON=C2c2ccccc2)o1	1.0	-7.0	23.5	i	4.6	i
O=C(NNC(=O)c1cnccc1C(F)(F)F)c1ccccc1	-0.4	15.6	7.4	i	15.7*	i
Cc1ccc(C)c(OCCC(=O)OCC(=O)NCCc2ccc(S(N)(=O)=O)cc2)c1	0.3	-5.5	10.7	i	4.9	-4.77*
CCCn1c(CN(C)Cc2ccccc2)nc2c1c(=O)n(C)c(=O)n2C	0.8	3.5	5.3	i	4.8	i
COc1cc(C)ccc1S(=O)(=O)NC(=O)C1(C)CCN1C(=O)c1ccc(C2CCCCC2)cc1 (stereo unspecified)	/	26.8*	-14.4	/	-0.4	/
O=C(NCC(c1ccco1)N1CCCCC1)c1ccc(COc2ccc(Cl)cc2)cc1 (stereo unspecified)	/	-4.2	22.1	/	2.1	i
COCCC(=O)N1CCOCC1c1cc(C(=O)NCc2ccccc2)no1 (stereo unspecified)	/	-9.9	-2.0	/	0.7	/
COc1cc2c(cc1OC)CN(C(=S)Nc1ccccc1Cl)CC2	0.0	9.1	-3.2	i	16.7*	i
Cc1cc([N+](=O)[O-])nn1CC(=O)NCc1ccccc1	2.0	-3.4	5.9	i	0.0	i
CCOC(=O)c1ccccc1NC(=O)CN(c1ccccc1C)S(C)(=O)=O	-2.2	30.1*	-5.5	i	-0.1	i
CC(=O)N1CCc2cc(Br)cc(S(=O)(=O)N3CCN(C(=O)c4ccco4)CC3)c21	2.6	24.4*	-7.2	i	0.6	i
Cc1ccc2[nH]c(C(=O)N3CCOCC3)cc2c1	-0.3	25.1*	-11.9	i	-0.5	i
COc1cc(/C=C/C(=O)OCC(=O)Nc2ccc([N+](=O)[O-])cc2)ccc1O	10.7	-14.2	12.4	i	19.2*	i
CC(=O)OCC(O)C1(O)CCC2C3CCC4=CC(=O)CCC4(C)C3C(O)CC21C (stereo unspecified)	/	-14.1	20.6	/	0.8	/
SMILES	NTR1 ag	CHO-K1 Ca antag	M1 PAM parental	TMEM16A inh	CHO-K1 Ca ag	TMEM16A act
COc1ccc(NC2=NCCC(=O)N2Cc2cccs2)cc1	-2.1	29.6*	-4.3	i	-0.6	i
CCc1ccc2c(COC(=O)c3n[nH]c4ccccc34)cc(=O)oc2c1	9.3	-16.0	7.1	100*	0.2	i
Cc1c(C(C)C)c(=O)n(-c2ccc(S(=O)(=O)NCc3ccccc3)cc2)n1C	1.1	24.5*	-11.5	25*	8.4	i
COC(=O)C1(CC2CC(c3ccccc3)=NO2)CCN(C(=O)OC(C)(C)C)CC1 (stereo unspecified)	-1.6	-15.4	7.3	25*	13.5	i
CN(C)c1nc(N)c2nccnc2n1	/	-2.4	23.2	/	1.7	i
CC(C)(C)C(=O)NC(=S)NNC(=O)C(c1ccccc1)c1ccccc1	17.9	47.3*	-31.6	100*	107.3*	i
O=C(CS(=O)(=O)c1ccccc1)Nc1nc(-c2ccccc2)cs1	-0.1	-12.5	10.0	i	3.2	i
O=C(O)C(Cc1ccccc1)N1C(=O)/C(=C/c2ccccc2)SC1=S (stereo unspecified)	1.4	-5.8	22.9	i	0.0	i
Cc1nn(S(=O)(=O)c2cccc([N+](=O)[O-])c2)c(C)c1Br	1.3	-7.6	24.3	i	0.4	i
CCCN(CCC)S(=O)(=O)c1cccc(-c2csc(C)n2)c1	0.3	2.6	9.6	i	21.6*	i
COc1ccc(CNC(=S)Nc2cccc(F)c2)cc1	0.0	5.9	-14.6	i	5.6	i
COc1cc(/C=C2\SC(=S)N(c3cccnc3)C2=O)ccc1O	0.5	1.7	6.6	i	18.1*	i
O=C(Nc1cccc(CNCCc2c[nH]c3ccccc23)c1)c1ccccc1Cl	4.2	3.3	3.9	i	26.8*	i
C#CCOCCOCCOCCNc1nc(N2CCN(C(=O)[C@H](Cc3cc4ccccc4[nH]3)n3cc([C@@H](N)C(C)CC)nn3)CC2)nc(N2CCN(C(=O)[C@H](CCCCN)n3cc([C@@H](N)CO)nn3)CC2)n1 (stereo partly specified)	0.9	/	/	i	/	/
Cc1ccccc1C(=O)NNC(=O)c1ccc(Br)cc1	2.5	21.9	-11.0	i	-0.1	i
Cc1ccc(F)c(CNC(=O)C2CCC(=O)N(CCCN3CCCC3=O)C2)c1F (stereo unspecified)	-0.1	8.7	-3.7	i	0.2	i
O=C(Nc1cccc([N+](=O)[O-])c1)c1cc2ccccc2cc1O	11.6	9.6	4.0	100*	16.3*	i
CC1C(=O)Nc2ccccc2N1C(=O)c1ccccc1 (stereo unspecified)	0.4	-5.8	14.4	i	0.7	i
C[C@H](CO)N1C[C@H](C)[C@@H](CN(C)Cc2ccccn2)Oc2ncc(-c3ccccc3)cc2C1=O	/	-14.2	22.1	/	0.3	/
CCN1/C(=C\c2ccc3cc(C)ccc3[n+]2CC)Sc2cc(C)c(C)cc21	/	34.8*	-3.9	/	18.2*	i
